Laboratory results taken from PubChem BioAssay (NCI).
The panel holds about 79,000 compounds, 15% with a hit somewhere; the sample as a whole holds those more often. Rule as the data show it: active = growth inhibition above about 70%; inactive = the rest.

Tests used:
[1] = NCI Yeast Anticancer Drug Screen. Data for the rad50 strain (AID 155);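 also: 0% = growth of vehicle-only cultures of the same strain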; details: S. cerevisiae rad50 strain growth inhibition; at 50.0 µM; stronger effect = higher value
Outline: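 Growth of the mutant yeast was measured after compound exposure and referenced to vehicle-treated cultures.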

[2] = NCI Yeast Anticancer Drug Screen. Data for the mec2-1 strain (AID 157); details: S. cerevisiae mec2-1 strain, at 50.0 µM, stronger effect = higher value
Outline: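 Vehicle-treated cultures served as reference for growth inhibition of compound-exposed mec2-1 yeast.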

[3] = NCI Yeast Anticancer Drug Screen. Data for the mlh1 rad18 strain (AID 175); details: S. cerevisiae mlh1 rad18 strain growth inhibition; at 50.0 µM; stronger effect = higher value
Outline: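 Vehicle-treated cultures served as the reference for growth inhibition in a yeast strain carrying DNA damage repair alterations exposed to each compound.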

Measured: growth inhibition

OCCN(CCO)C(CO)(CO)CO
inactive: [1] 0.7% | [2] -12.8% | [3] 24.8%

COc1cc(/C=N/n2cnnc2)cc(OC)c1OC
inactive: [1] -8.35% | [2] 5.45% | [3] -13.7%

C[N+](C)(C)CN1C(=O)c2ccccc2C1=O
inactive: [1] -11.9% | [2] -29.2% | [3] -4.8%

S=c1[nH]nc(NC2CCCCC2)s1
inactive: [1] -4.4% | [2] -12% | [3] -7.1%

CCCCCCC(=O)CCCC(C)CCCC(C)C (configuration not stated)
inactive: [1] -13.5% | [2] -23.6% | [3] -3.85%

COc1cc2c(cc1O)C(Cc1ccc(OC)c(OC)c1)N(C)CC2 (configuration not stated)
inactive: [1] 4.25% | [2] 0.85% | [3] 2.35%

CCOC(=O)C(CNc1ccccc1)C(=O)OCC
inactive: [1] -25.4% | [2] -3.05% | [3] -11.7%

Cc1ccccc1Nc1n[nH]c(=S)s1
inactive: [1] 46.1% | [2] 17.8% | [3] 33%

CC(=O)CC(=O)N1CCN(C(=O)CC(C)=O)CC1
inactive: [1] -16.9% | [2] -16.8% | [3] -23.3%

Cc1ccc(CNc2ccc(I)cc2)cc1
inactive: [1] 37.5% | [2] 37.9% | [3] 33.9%

CCOC(=O)CC(=O)c1ccc(C)cc1
inactive: [1] -13.6% | [2] -3.45% | [3] 9.75%

Nc1ccc(Nc2nc3ccccc3s2)c(O)c1
inactive: [1] 22.6% | [2] 2.15% | [3] 24.6%

COc1ccc(C2NC(=O)c3ccccc3N2)c(OC)c1OC (configuration not stated)
inactive: [1] -8.55% | [2] -20.5% | [3] -16.4%

O=C1c2ccccc2C(=O)N1CNc1ccc(Cl)cn1
inactive: [1] -18.9% | [2] -43.9% | [3] -24.6%

COc1ccc(NC(=S)N(C)C)cc1
inactive: [1] 19.5% | [2] -11% | [3] 3.1%

CCOc1ccc(/C=C(/C#N)C(N)=O)cc1
inactive: [1] 9.7% | [2] -8.1% | [3] 9.05%

COc1cc(/C=C2/SC(=S)NC2=O)cc(OC)c1OC
inactive: [1] 16.8% | [2] -1.4% | [3] 19.4%

O=C(/C=C/C=C/c1ccccc1)c1ccc(Cl)cc1
inactive: [1] -12.3% | [2] -27.4% | [3] 3.5%

O=S(=O)(O)c1cccc2cccc(Cl)c12
inactive: [1] 9.7% | [2] -7.4% | [3] 10.9%

C[n+]1ccccc1/C=C/c1cccc(O)c1
inactive: [1] 14% | [2] -19.9% | [3] 17.8%

COc1cc(-c2cc(=O)c3ccc(O)cc3o2)cc(OC)c1OC
inactive: [1] 10.1% | [2] -32.4% | [3] 2.2%

CCOc1ccc(Br)cc1/C=C1\N=C(c2ccccc2)OC1=O
inactive: [1] -2.25% | [2] -12.2% | [3] 1.7%

CN(C)/C=C/C(=O)c1ccccc1[N+](=O)[O-]
inactive: [1] 16.7% | [2] -11.4% | [3] 12.2%

CCCCOc1cc(C(=O)NCCN(CC)CC)c2ccccc2n1
inactive: [1] -2.1% | [2] -9.6% | [3] 1.9%
